The target in assay [1] is T1, Aspartate--tRNA(Asp/Asn) ligase (Mycobacterium tuberculosis (strain ATCC 25618 / H37Rv)) (UniProt P9WFW3). Also: in the data most compounds retested in dose-response had high values.
T1 sequence (whole entry): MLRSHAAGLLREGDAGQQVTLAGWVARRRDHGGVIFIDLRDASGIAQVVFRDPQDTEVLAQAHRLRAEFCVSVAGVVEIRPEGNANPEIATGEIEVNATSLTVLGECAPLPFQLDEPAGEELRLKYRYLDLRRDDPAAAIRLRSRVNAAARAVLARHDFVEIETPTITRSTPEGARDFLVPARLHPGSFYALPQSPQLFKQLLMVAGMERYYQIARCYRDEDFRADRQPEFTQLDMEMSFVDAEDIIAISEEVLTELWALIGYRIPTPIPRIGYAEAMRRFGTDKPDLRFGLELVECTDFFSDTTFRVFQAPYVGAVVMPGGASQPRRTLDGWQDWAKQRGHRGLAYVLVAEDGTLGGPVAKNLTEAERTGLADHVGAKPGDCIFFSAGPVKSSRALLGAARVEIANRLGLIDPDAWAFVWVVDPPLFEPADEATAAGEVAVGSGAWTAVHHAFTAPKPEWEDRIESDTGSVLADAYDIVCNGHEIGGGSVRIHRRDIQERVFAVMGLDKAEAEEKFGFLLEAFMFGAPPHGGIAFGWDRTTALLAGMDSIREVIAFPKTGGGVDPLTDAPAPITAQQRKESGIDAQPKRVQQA
Briefly: Assay for Asp RNA synthetase-1 from Mycobacterium tuberculosis. The format is functional. Also noted: scale not given: direction of the effect not stated beside the values. Conditions: 30 µM.

The target in assay [2] is Shiga toxin 2 (Escherichia coli O157:H7) (UniProt P09385+P09386). Briefly: E. coli 0.157:H7 Shiga Toxin SOP - stx2 screening assay. In kind it is functional. The arrangement: scale not given: direction of the effect not stated beside the values. The conditions noted are these: 30 µM.

`COc1ccc(OCCN(C)C(=O)NC(C)c2nncn2C)cc1` (configuration not stated): the values for the Percent Effect in assay [1] and in assay [2] were -1.96% and -14.8%, respectively.
On the same counts, the results for `COCCN1CCC(CNC(=O)C2(c3cccc(C)c3)CC2)CC1` are 5.2% and -5.28%.
On the same counts, the results for `COCCn1ccc(NC(=O)Nc2ccc(C(N)=O)c(F)c2)n1` are 2.25% and -3.67%.
The corresponding values for `CC(C)c1noc(CCCC(=O)N2CCN(Cc3ccncc3)CC2)n1` are 3.6% and -20.6%.
As for `CC(C)c1nnc2n1CCN(C(=O)c1ccc(-n3cnnc3)cc1)C2`, the Percent Effect is -3.86% in assay [1] and -19.9% in assay [2].
Regarding `CN(C)C(=O)CN1C[C@@H]2CC[C@H](C1)N(Cc1cccc(Cl)c1Cl)C2`, the Percent Effect amounted to 0.661% in assay [1] and 1.27% in assay [2].
On the same counts, the results for `Cc1nc(C)n(C2CCCN(C(=O)Cc3cccnc3)C2)n1` (configuration not stated) are -4.24% and 1.27%.
Turning to `CN(C)CC(=O)N1Cc2nc(C(=O)NCc3ccncc3)oc2C1`, the Percent Effect was 4.86% in assay [1] and -45% in assay [2].
Turning to `CC(Cc1ccco1)NC(=O)Nc1cnn(CC(N)=O)c1` (configuration not stated), the Percent Effect in assay [1] is 2.29%; in assay [2], -8.5%.
The corresponding values for `Cc1cc(C)n(C2CCCN(C(=O)c3ccc(F)cc3F)C2)n1` (configuration not stated) are 7.84% and -0.315%.
On the same counts, the results for `NC(=O)CSCCC(=O)N1CCCC1c1ccsc1` (configuration not stated) are -7.94% and 6.46%.
On the same counts, the results for `CN(C)CCN1CCC2(CCN(C(=O)c3ccc(F)cc3)CC2)C1=O` are 2.84% and -5.38%.
On to `COc1ccc(-c2cnc(CN3CCn4c(C)nnc4C3)o2)cc1`, for which the results for the Percent Effect in assay [1] and in assay [2] were 0.144% and -27.2%, respectively.
The corresponding values for `c1coc(-c2noc(CN3CC(n4cccn4)C3)n2)c1` are -3.52% and 24.7%.
The corresponding values for `O=C(CCc1nc2cccnc2[nH]1)NCc1ccc2c(c1)OCO2` are 0.0581% and -41.8%.
The corresponding values for `O=c1c2sccc2nc2n1CCN(Cc1cccs1)CC2` are 6.74% and 8.96%.
With `CCc1[nH]ncc1C(=O)N1CCCC(n2ccnc2C(C)C)C1` (configuration not stated), the Percent Effect turned out to be 4.54% in assay [1] and 5.75% in assay [2].
The corresponding values for `Cc1ccc(NC(C)C(=O)NCc2cccs2)cc1C` (configuration not stated) are 3.13% and -30.8%.
The corresponding values for `Cc1ccc(-c2nc(CN3CCc4nn(C)c(=O)cc4C3)co2)cc1` are 40.1% and -3.75%.
As to `COC[C@@H]1CC[C@H]2[C@H](CCN2C(=O)c2ccncc2F)O1`, the figures for the Percent Effect in assay [1] and in assay [2] were 3.94% and 7.83%, respectively.
For `Cc1nccn1C1CCCN(C(=O)c2ccc3c(c2)nnn3C)C1` (configuration not stated), the Percent Effect was -1.94% in assay [1] and 16.2% in assay [2].
On the same counts, the results for `Cc1cc(CN(C)C(=O)NC(C)c2nncn2C)no1` (configuration not stated) are -3.43% and 6.65%.
The corresponding values for `O=S(=O)(NCC1CCN(c2cnccn2)CC1)c1c(F)cccc1F` are -2.55% and 4.65%.
The corresponding values for `Cc1ccc(CNS(=O)(=O)CC2=NC(=O)n3cccc3C2=O)cc1` are 3.72% and 4.1%.
With `Cn1cnnc1C1CCCN(C(=O)Cc2ccc3c(c2)OCCO3)C1` (configuration not stated), the Percent Effect in assay [1] was -2.39%; in assay [2], 11.9%.
Take `Cc1oc(-c2ccsc2)nc1CC(=O)NCCS(C)(=O)=O`: the Percent Effect in assay [1] is 12.7%; in assay [2], -25.4%.
